# PubChem BioAssay AID2718 (Broad Institute, 2010)
# In all, about 320,000 compounds went through this assay and about 480 (0.15%) were called active. Not shown: some 1% with an inconclusive outcome. Rule as the data show it: active = inhibition above about 26% (passing the limit was not always enough); inconclusive = no clear call, values can overlap the other calls. Only a selection was taken, and actives are over-represented in it overall.
# Target: Histone deacetylase 3 (Homo sapiens) (UniProt O15379)
# Sequence (O15379 whole entry, looked up): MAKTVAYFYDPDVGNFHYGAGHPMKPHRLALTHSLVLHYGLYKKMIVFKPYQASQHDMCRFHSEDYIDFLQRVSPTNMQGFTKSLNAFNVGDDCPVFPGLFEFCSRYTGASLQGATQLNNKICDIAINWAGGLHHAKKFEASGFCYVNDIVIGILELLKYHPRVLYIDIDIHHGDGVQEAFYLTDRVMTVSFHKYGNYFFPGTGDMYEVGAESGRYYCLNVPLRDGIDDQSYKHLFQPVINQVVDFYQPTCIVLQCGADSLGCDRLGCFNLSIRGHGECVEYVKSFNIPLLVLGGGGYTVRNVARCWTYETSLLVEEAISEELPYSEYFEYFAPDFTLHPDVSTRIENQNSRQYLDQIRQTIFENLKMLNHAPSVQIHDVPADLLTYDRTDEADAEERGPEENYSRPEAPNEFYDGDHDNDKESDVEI
# Assay: inhibition of human HDAC3 enzyme activity – biochemical, fluorescence, cell-free homogeneous, primary screen (AID 2718)
# Settings: recombinant HDAC3, fluorogenic peptide/trypsin coupled, at 8.3 µM, active compounds read high
row,Structure (SMILES),inhibition
1,COc1cc(OC)cc(C(=O)NCC(=O)OCC(=O)NC(C)CCc2ccccc2)c1 (configuration not stated),-5.18% (inactive)
2,O=C(COC(=O)c1ccco1)Nc1ccc(Cl)cn1,0.924% (inactive)
3,CN(C)C(=O)c1cccn(Cc2cccc(C(F)(F)F)c2)c1=O,0.89% (inactive)
4,CCN(C(=O)COC(=O)c1ccccc1O)c1cccc2ccccc12,2.66% (inactive)
5,Nn1c(SCC(=O)Nc2ccc3c(c2)CCC3)nnc1C1CC1,1.79% (inactive)
6,CCCCN(C(=O)C1CCC1)c1c(N)n(Cc2ccccc2)c(=O)[nH]c1=O,-3.39% (inactive)
7,Cc1ccc(S(=O)(=O)N2CCN(C(=O)CN3C(=O)NC(C)(c4ccc(Cl)cc4)C3=O)CC2)c(C)c1 (configuration not stated),-0.669% (inactive)
8,Cc1cc(C)n(C(=O)CCNC(=O)c2ccccc2Cl)n1,-13.4% (inactive)
9,Nn1c(SCC(=O)NC2CCCc3ccccc32)nnc1C1CC1 (configuration not stated),2.63% (inactive)
10,O=C(N/N=C/c1ccccn1)c1ccc(S(=O)(=O)N2CCCCCC2)cc1,-5.66% (inactive)
11,Cn1c(N)c(C(=O)COC(=O)c2ccc3ccccc3c2)c(=O)n(C)c1=O,-3.95% (inactive)
12,Cc1ccsc1C(=O)NNC(=O)COc1ccc(Br)cc1,-2.82% (inactive)
13,C=CCC[C@H](Cc1ccc(F)cc1)C(=O)OC[C@@H](Cc1c[nH]c2ccccc12)NC(=O)[C@H](CC=C)CC(=O)N[C@H](CO)Cc1ccccc1,6.12% (inactive)
14,C=CC[C@H](CC(=O)OC(C)(C)C)C(=O)OC[C@H]1CCCN1C(=O)[C@H](CC=C)CC(=O)N(CCO)Cc1ccccc1,1.66% (inactive)
15,O=C(Nc1ncccc1O)c1ccc(S(=O)(=O)N2CCCC2)cc1,72.1% (active)
16,COc1ccc(OCC(=O)Nc2ccc(N3CCC(C)CC3)cc2)cc1,5.48% (inactive)
17,O=C(CCNC(=O)c1ccccc1)NN=Cc1ccc(Br)o1,4.25% (inactive)
18,O=C(Nc1ccc(Br)cn1)C1CCN(S(=O)(=O)c2cccs2)CC1,-1.41% (inactive)
19,CCOC(=O)C1Cn2c(nc3c(c2=O)C(C)(CC)Cc2ccccc2-3)S1 (configuration not stated),-2.26% (inactive)
20,N=c1c2c3c(sc2ncn1N)CCCC3,9.19% (inactive)
21,Cc1c(CCO)c(=O)[nH]n1C(=O)c1c(F)cccc1F,-6.64% (inactive)
22,CCOC(=O)C1=C(CC)Nc2ccccc2N=C1N,5.45% (inactive)
23,COc1ccccc1C(=O)OCC(=O)Nc1cccc(S(=O)(=O)NC2=NCCCCC2)c1,-6.85% (inactive)
24,C=CCC[C@@H](Cc1ccc(F)cc1)C(=O)O[C@H](CNC(=O)[C@H](CC=C)CC(=O)N(CCO)Cc1ccccc1)c1ccccc1,48.4% (active)
25,COc1cc(NC(=O)c2[nH]cnc2C(N)=O)cc(C(=O)Nc2cccc(C(F)(F)F)c2)c1,-8.89% (inactive)
26,CCCN(CC1CC1)C(=O)COC(=O)c1ccc(C)cc1O,-5.26% (inactive)

row,Structure (SMILES),inhibition
1,O=C1N[C@@H](c2ccccc2)COC(=O)[C@H](Cc2ccc(F)cc2)C/C=C\C[C@@H]1CC(=O)N(CCO)Cc1ccccc1,8.45% (inactive)
2,O=C(Nc1ccccc1)O/N=C1/CCCc2occc21,-0.26% (inactive)
3,COc1cc(Cl)c(C)cc1NC(=O)CSc1nnc(CN2CCCC2)o1,-2.25% (inactive)
4,COc1cc(/C=C/C(=O)OCC(=O)c2ccccc2)cc(OC)c1OC,-7.7% (inactive)
5,COc1cc(CN2CCC(C(N)=O)CC2)ccc1OCc1ccccc1,-3.96% (inactive)
6,CC[C@@H]1CCCCc2ccccc2[C@@H](C(=O)C[C@H](O)CC(C)=O)OC1=O,-4.02% (inactive)
7,Cc1nc(CC(=O)NNS(=O)(=O)c2ccc(F)c(Cl)c2)cs1,-5.91% (inactive)
8,CC(=O)c1cccc(OCC(=O)OCC(=O)Nc2cc(S(=O)(=O)N3CCCCC3)ccc2C)c1,0.557% (inactive)
9,C#CCOCCOCCOCCNc1nc(N2CCN(C(=O)CCCCCCCCCCNC(=O)[C@H](CCCCN)n3cc(C)nn3)CC2)nc(N2CCN(C(=O)CCCCCCCCCCNC(=O)[C@H](CO)n3cc(CCCSC)nn3)CC2)n1,17.4% (inactive)
10,O=C(CCNC(=O)c1ccc(Br)cc1)NCC(c1ccco1)N1CCCCC1 (configuration not stated),2.98% (inactive)
11,C=CCC[C@@H](Cc1ccc(F)cc1)C(=O)OC[C@@H](C)NC(=O)[C@H](CC=C)CC(=O)N(CCO)Cc1ccccc1,2.58% (inactive)
12,CC(C)Cn1c(SCC(=O)Nc2ccc(Cl)cc2F)nc(O)cc1=O,8.68% (inactive)
13,CN1C(=O)[C@H]2[C@@H](/C=C/c3ccccc3)N3C(=O)CN(Cc4ccc(-c5ccccc5)cc4)C(=O)[C@@]3(C)[C@H]2C1=O,6.83% (inactive)
14,COCCNC(=O)CCCN1C(=O)c2ccccc2Sc2ncccc21,2.45% (inactive)
15,Cc1[nH]c2ccccc2c1SCC(=O)Nc1nccs1,-0.0176% (inactive)
16,CCCCCCCCCCOC(=O)Cn1c(COc2ccc(C)cc2)[n+](C)c2ccccc21,36.3% (active)
17,O=C(Nc1ccccc1F)c1ccc(S(=O)(=O)N2CCCCCC2)cc1,7.14% (inactive)
18,CN(C(=O)c1ccccc1)c1nccnc1C#N,2.83% (inactive)
19,Clc1cccc(Cl)c1Cn1nnc(-c2cccs2)n1,-9.16% (inactive)
20,C=C(C)COc1ccc(-c2ncncc2-c2ccc(OC)cc2)c(O)c1,4.53% (inactive)
21,CCN1N=C(c2ccccc2)CCC1=O,-1.92% (inactive)
22,O=C(Nc1nnc(-c2ccccc2)o1)c1cccc(S(=O)(=O)N2CCOCC2)c1,-1.1% (inactive)
23,COC(=O)c1nc(NC(=O)c2ccc(Cl)cc2)n[nH]1,7.09% (inactive)
24,O=C(OCC(=O)N1CCCCC1)c1ccc(OC(F)(F)F)cc1,-7.06% (inactive)
25,C=CCC[C@H](Cc1ccc(F)cc1)C(=O)OC[C@H](C)NC(=O)[C@H](CC=C)CC(=O)N(CCO)Cc1ccccc1,30.2% (active)
26,CC(C)n1cnc2c(NCc3ccccc3)cc(N[C@@H](CO)Cc3ccccc3)cc21,11.4% (inactive)
